HT1080NT lethal – kills 2HG-producing HT-1080-NT fibrosarcoma cells | AID 686970 | HT-1080-NT fibrosarcoma viability, CellTiter-Glo ATP luminescence, 48 h | Potency, µM (top dose mostly 46.1 µM), inactives show at the top dose activity, negative = less viability, hits mostly cytotoxic | 1.6% of 360,000 active;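 also: NT is the 2HG producing partner of a matched IDH1 knockdown line; potency is read from the fitted curve at half-maximal effect; 0% = DMSO-treated cells and -100% = media-only wells without cells; nearly all actives have a fitted effect of over 55% in size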
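750 cells/well, RPMI + 5% FBS; 2 h settle, compound pin-transfer, 48 h at 37 degrees C. CellTiter-Glo 10 min RT, luminescence. Normalized to DMSO and media-only wells.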
IL1B secr inh – inflammasome signaling inhibition, IL-1 beta readout | THP-1 LPS/ATP IL-1B secretion, AlphaLISA, 16 h; stronger effect = lower value | activity change, % at 57.5 µM | 4.7% of 360,000 active; in the data active = activity change below about -50%; inconclusive = mostly about -30% to -49%
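Secreted IL-1B measured by AlphaLISA bead assay after 16 h compound exposure of THP-1 cells; compounds (final up to 57.5 uM) added 1 h before LPS (250 ng/mL) and ATP (1.25 mM) stimulation; lower signal means less secretion.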
DT40 TDP1 CPT – DT40-hTDP1 cell growth loss with CPT; 12% of 420,000 active; chicken DT40 Tdp1-/-;hTDP1 cells + 20 nM CPT, ATP luminescence, 48 h; Potency, µM (series often up to 46.2 µM), inactives show at the top dose activity change, negative = growth inhibition, most hits filed as inhibitors; AID 686979; also: potency is read from the fitted curve at half-maximal effect; nearly all actives have a fitted effect of over 55% in size
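Chicken DT40 Tdp1-/- cells complemented with human TDP1, 400 cells/well, exposed to compounds plus 20 nM camptothecin for at least 48 h at 37 C; viability read as ATP content by CellTiter-Glo luminescence.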
HT1080 IDH1KD tx – toxicity to HT-1080 IDH1 knockdown cells (counter line). HT-1080 IDH1 knockdown viability, ATP luminescence, 48 h. Potency, µM (doses to about 46.1 µM), without a hit: at the top dose activity, negative = toxicity, hits mostly cytotoxic. 2% of 360,000 active;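 also: potency is read from the fitted curve at half-maximal effect; 0% = DMSO wells and -100% = cell-free medium wells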
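In this qHTS, HT-1080 cells depleted of IDH1 are exposed for 48 h at 37 °C to compound titrations. Toxicity is scored from CellTiter-Glo luminescence, with DMSO as full viability and medium alone as none.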
TDP1 cell noCPT – qHTS for Inhibitors of human tyrosyl-DNA phosphodiesterase 1 (TDP1): qHTS in cells in absence of CPT | DT40 Tdp1-/- hTDP1 cells, no CPT, ATP luminescence, 48 h | Potency, µM (top dose mostly 46.2 µM), inactives show at the highest dose activity change, negative = growth inhibition, usual class: inhibitors | 15% of 420,000 active; also: potency is read from the fitted curve at half-maximal effect; nearly all actives have a fitted effect of over 55% in size
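No-CPT arm: Tdp1-/-;hTDP1 DT40 cells (400/well) plus compounds, incubated ≥48 hr at 37 °C. Readout CellTiter-Glo luminescence.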
Active calls of the source: *; i = inactive; ? = inconclusive; / = not tested or not shown; [ ] = dose if it differs, or a comment. Shown are actives, neighbours in structure and some others; about 19% of the full set was active somewhere. Unless noted, calls follow the shape of the dose curve; as a rule, active = well fitted curve in the direction sought with a large enough effect; inconclusive = small, poorly fitted or top-dose-only effect, or another doubt; inactive = no such curve, though single readings can be large; an effect the other way counts as inactive or inconclusive. Unless noted, % is scaled to controls: 0 for no effect and ±100 for the full control effect.

SMILES	HT1080NT lethal	IL1B secr inh	DT40 TDP1 CPT	HT1080 IDH1KD tx	TDP1 cell noCPT
CCc1ccc(OCCCCN(C)Cc2ccccc2)cc1	-11%	?	?	-19%	29µM*
O=S(=O)(c1cccc2cccc(Cl)c12)N1CCCC1	1%	?	1%	-5%	8%
COc1ccc(-c2noc(CN(C(=O)c3ccccc3Cl)C(C)C)n2)cc1	/	/	26µM*	/	18µM*
O=C(C1CCC(Cn2c(=S)[nH]c3ccccc3c2=O)CC1)N1CCN(c2ccccc2)CC1 (stereo not given)	-3%	9	?	-26%	?
CCN(c1ccccc1)S(=O)(=O)c1ccc(OC)c(NC(=O)CCc2nc3ccccc3c(=O)[nH]2)c1	-9%	7	18µM*	-10%	15µM*
CNC(=O)c1nn(-c2ccc(C)cc2)ccc1=O	3%	21	5%	13%	8%
COc1ccc(N2CCN(C(=O)c3ccc(Cn4nc(C)c([N+](=O)[O-])c4C)o3)CC2)cc1	?	-12	?	-19%	13µM*
CN(C)C1=NCCN1CCc1ccccc1	5%	-5	-2%	-5%	?
COc1cc(CCC(N)c2cccc(O)c2)cc(OC)c1OC (stereo not given)	1%	-1	13%	17%	-6%
COc1ccccc1NC(=O)CN1CCN(CC(=O)Nc2ccc(Cl)c(C(F)(F)F)c2)CC1	?	-80*	15µM*	23µM*	13µM*
Cn1cc(/C(Cc2ccccc2)=N\O)c2ccccc21	-17%	54	23µM*	-24%	16µM*
CCc1cc(CNC(=O)C2CCC(=O)N(Cc3ccc(Cl)cc3)C2)on1 (stereo not given)	9%	?	1%	-2%	11%
NC(=O)c1sc2nc3c(c(-c4ccco4)c2c1N)CCC3	0%	-80*	?	-26%	14µM*
Cc1ccc(C2/C(=C(\O)c3ccc4c(c3)OCCO4)C(=O)C(=O)N2CC2CCCO2)cc1 (stereo not given)	-10%	i	-3%	0%	3%
Cc1nc2nc(NC(=O)c3ccco3)nn2c(C)c1Cl	0%	-11	-6%	11%	7%
COc1cccc2c1C(CO)N1C(C#N)C3CC(C(=O)O)C(C1C2)N3C (stereo not given)	-9%	-116*	0.18µM*	?	0.21µM*
FC(F)Oc1ccc(N=C2SCC3CCCCN23)cc1 (stereo not given)	-8%	-17	?	-1%	23µM*
CCCCN1C(=O)CN(C2CCCCC2)C(=O)C1c1ccc(OC(C)C)c(OC)c1 (stereo not given)	/	/	-24%	/	?
COc1ccc(NC(=O)CSc2nc(-c3ccco3)cc(C(F)(F)F)n2)cc1	/	/	?	/	8.2µM*
Cc1ccc(-c2nc(CS(=O)CC(=O)N3CCN(c4cccc(Cl)c4)CC3)c(C)o2)cc1 (stereo not given)	/	/	16µM*	/	?
COc1ccc(OC)c(NC(=O)CSc2ccc(-c3sc(C)nc3C)nn2)c1	/	/	15µM*	/	13µM*
CC(C(=O)Nc1ccc(N(C)C)cc1)N1C(=O)c2ccccc2S1(=O)=O (stereo not given)	4%	-9	1%	2%	6%
CCOC(=O)c1c(S(=O)(=O)NCC(=O)N2CCN(c3ccc(OC)cc3)CC2)c(C)n(C)c1C	-1%	?	-3%	-2%	15%
CN1CCN(C(=S)c2cn(Cc3cccc(F)c3)c3ccccc23)CC1	-19%	1	?	-21%	21µM*
COc1ccc(N2CCN(C(=O)C3CCCN(S(=O)(=O)c4ccc(F)cc4)C3)CC2)cc1 (stereo not given)	-3%	-13	10µM*	-8%	8.2µM*
SMILES	HT1080NT lethal	IL1B secr inh	DT40 TDP1 CPT	HT1080 IDH1KD tx	TDP1 cell noCPT
Cc1cc(C(=O)CCC(=O)N(C)CC(=O)Nc2ccccc2Br)c(C)s1	-2%	-6	-21%	2%	-10%
CC12CCC(=O)N1C(C(=O)Nc1ccc(Cl)c(S(=O)(=O)N3CCCCC3)c1)CS2 (stereo not given)	4%	5	?	-1%	?
Cc1ccc(OC(=O)C2CCN(C(=O)c3ccccc3C)CC2)c(Br)c1	-1%	-5	-10%	-2%	-14%
O=C(NCCO)c1cc2c([nH]c3ccccc32)c(-c2ccc(F)cc2)n1	-17%	-93*	?	-12%	16µM*
CCCCN(CCCC)CCNC(=O)CNC(=O)c1cccs1	9%	13	-26%	-2%	-1%
COc1ccc(NS(=O)(=O)c2ccc(C)c(NC(=O)c3ccc(C)c(S(=O)(=O)N4CCOCC4)c3)c2)cc1	-12%	-7	?	-6%	15µM*
CC(=O)Oc1ccc2c(c1C(C)C)CCC1C(C)(C)CCC[C@@]21C (stereo not given in full)	/	/	-24%	/	-2%
COc1cccc(N=Cc2nc(-c3ccccc3)oc2OC(C)=O)c1	15%	-17	6%	13%	-30%
COc1ccc(OC)c(S(=O)(=O)N(C)CC(=O)N2CCN(c3cccc(Cl)c3)CC2)c1	-13%	2	?	-1%	18µM*
Cc1cc(NC(=O)c2ccc(Cl)cc2Cl)n(CCC#N)n1	-11%	12	-13%	7%	-9%
Cc1ccc(C(=O)c2cn(CC(=O)NCc3ccccc3)c3nc(C)ccc3c2=O)cc1	/	/	-12%	/	-2%
CCOc1ccc2[nH]c(=O)c(C(c3nnnn3CC3CCCO3)N3CCc4ccccc4C3)cc2c1 (stereo not given)	-3%	-24	16µM*	9%	23µM*
COc1ccc(-n2c(NC(=O)c3ccco3)c(C#N)c3nc4ccccc4nc32)cc1	-21%	4	16µM*	-13%	23µM*
CCCC1=NN(C(=O)Cc2ccc(OC)cc2)C(O)(C(F)(F)F)C1 (stereo not given)	-19%	22	?	3%	?
Cc1ccccc1Cn1c(-c2cncs2)nc2ccccc21	-20%	-52*	?	-22%	?
O=C(NCCc1ccccn1)c1cc(-c2ccc(Cl)c(Cl)c2Cl)nc2ccccc12	-3%	0	?	?	18µM*
O=C(Cn1c(=O)oc2cc(S(=O)(=O)NCc3ccccc3)ccc21)NCc1ccco1	-3%	-13	?	6%	?
CCOC(=O)C1=CCN(S(=O)(=O)c2ccc(C)cc2)C1c1ccc(C(C)C)cc1 (stereo not given)	-26%	17	18µM*	?	18µM*
O=C1CNC(=S)N1CCc1ccc(Cl)cc1	15%	-18	26%	3%	16µM*
